Only some compounds are listed: those with a hit (about 12% of all), similar ones and a draw of the others.
ALDH1A1 block: inhibitors of human aldehyde dehydrogenase 1A1 | Potency, µM (series often up to 75.3 µM), without a hit: top-dose activity, negative = inhibition, actives largely listed as inhibitors | Purified ALDH1A1, NADH fluorescence, propionaldehyde substrate | AID 1030 | hit rate 7.3% among 220,000; active = well fitted inhibition curve with a large enough effect, not every such curve was filed as active; inconclusive = small, poorly fitted or top-dose-only effect, or another doubt; inactive = no such curve, though single readings can be large or run the other way;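 also: plate controls were no enzyme wells and a reference inhibitor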
RORg inh: blocks mouse ROR gamma transcriptional activity; P51450; Drosophila S2 Gal4-RORgamma UAS-luciferase reporter, 20 h; Potency, µM (titrated, usually from 53.6 µM), for inactives: at the top dose activity change, negative = inhibition, usual class: inhibitors; hit rate 5.4% among 310,000; AID 2551; also: nearly all actives have a fitted effect of over 60% in size
Target sequence (P51450 whole entry, looked up, the tested form may be a part): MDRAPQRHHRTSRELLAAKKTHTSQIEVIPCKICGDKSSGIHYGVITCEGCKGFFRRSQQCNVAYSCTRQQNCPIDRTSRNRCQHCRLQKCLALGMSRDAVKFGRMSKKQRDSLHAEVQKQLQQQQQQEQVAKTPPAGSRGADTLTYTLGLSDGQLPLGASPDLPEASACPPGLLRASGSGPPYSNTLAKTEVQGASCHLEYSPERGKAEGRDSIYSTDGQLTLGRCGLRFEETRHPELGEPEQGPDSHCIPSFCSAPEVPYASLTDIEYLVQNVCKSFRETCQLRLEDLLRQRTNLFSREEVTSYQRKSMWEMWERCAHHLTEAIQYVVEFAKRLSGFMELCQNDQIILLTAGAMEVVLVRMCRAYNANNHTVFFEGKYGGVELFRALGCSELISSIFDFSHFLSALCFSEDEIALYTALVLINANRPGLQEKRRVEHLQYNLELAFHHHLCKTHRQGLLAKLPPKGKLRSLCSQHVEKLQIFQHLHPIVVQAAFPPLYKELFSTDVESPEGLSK
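ROR gamma transcriptional activity was tracked as Gal4-UAS luciferase output in stably transfected Drosophila Schneider cells, with compound added 1 hr before 700 uM copper sulfate induction and a 20 hr ambient-temperature incubation.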
PLK1 PBD inh: inhibitors of human PLK1 polo-box domain binding; hit rate 2.8% among 360,000; AID 720504; Plk1 PBD binding of FITC phosphopeptide, fluorescence polarization; Potency, µM, for the others: max response, negative = inhibition, actives largely listed as inhibitors; also: series mostly up to about 57 µM; nearly all actives have a fitted effect of over 65% in size
VP16 counter: counter-screen for ROR gamma inhibitors: Gal4-VP16 reporter. Potency, µM (top dose mostly 53.6 µM), for the others: at the top dose activity, negative = inhibition, most hits filed as inhibitors. hit rate 3.5% among 310,000. Drosophila S2 Gal4-VP16 UAS-luciferase, luminescence, 20 h;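 also: Gal4-VP16 expression switched on by copper sulfate through the metallothionein promoter; nearly all actives have a fitted effect of over 50% in size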
Sfp inh: blocks B. subtilis Sfp PPTase activity. Biochemical Sfp PPTase activity, qHTS. Potency, µM, for the others: largest response in the series, negative = inhibition, hits mostly inhibitors. hit rate 3.5% among 310,000. AID 1490;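 also: the enzyme is Sfp with the accession as filed and its product quenches rhodamine fluorescence; 0% = enzyme reaction without inhibitor and -100% = no enzyme wells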
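Sfp 15 nM + cpd, 15 min RT; start w/ rhodamine-CoA 5 uM, BHQ-2-YbbR 12.5 uM (final); 50 mM Hepes pH 7.6, 10 mM MgCl2, 0.01% NP-40, 0.01% BSA; read 525/598 nm at 0 and 30 min.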
Numbers without * were called inactive; u = inconclusive; x = not tested or not shown; ! = a repeat was not active; [ ] = dose if it differs, or a comment. Unless noted, calls follow the shape of the dose curve; as a rule, active = well fitted curve in the direction sought with a large enough effect; inconclusive = small, poorly fitted or top-dose-only effect, or another doubt; inactive = no such curve, though single readings can be large; an effect the other way counts as inactive or inconclusive. Unless noted, % is scaled to controls: 0 for no effect and ±100 for the full control effect; potency is read from the fitted curve at half-maximal effect.

SMILES	ALDH1A1 block	RORg inh	PLK1 PBD inh	VP16 counter	Sfp inh
O=C(CCCc1ccccc1)NCCS(=O)(=O)N1CCN(c2ccccc2)CC1	x	x	-11.7%	x	x
Cc1cc(C)nc(N/N=C/c2cc(C)n(CC(F)(F)F)c2C)n1	5.3%	8.91µM*	-9.8%	u	20.4%
C/C(=N\NC(=S)NCc1ccccc1)c1cccs1	u	0.447µM*	-15.7%	2µM*	16.0%
COc1cccc(-n2c(C)c3c(OC)cccc(=O)c3c2C)c1	u	6.31µM*	-28.3%	u	50.1µM*
Cc1ccc(NC(=S)N(CCCN2CCOCC2)Cc2ccccn2)cc1	4.0%	-14.6%	2.9%	-7.2%	-6.6%
N#CCc1ccc(NS(=O)(=O)c2ccc(N3CCCC3=O)cc2)cc1	14.1µM*	33.4%	-6.5%	1.5%	7.1%
CC(C)(C)OC(=O)N(CC1CCNCC1)C(=O)c1[nH]c(C(F)(F)F)nc1-c1ccccc1	x	x	-8.1%	x	x
COc1ncc2nc(-c3ccc(F)cc3)c(=O)n(C[C@H]3CCCO3)c2n1	u	1.8%	x	-6.4%	7.9%
Cc1cccc(-n2c3nc(=O)[nH]c(=O)c-3cc3cc([N+](=O)[O-])ccc32)c1	5.2%	u	10.6µM*	u	-17.6%
CC(C)C1C(=O)N(Cc2cn(CC3CCCCC3)nn2)CCS(=O)(=O)N1Cc1ccc(-c2cccc(CO)c2)cc1 (stereo unspecified)	x	x	-2.0%	x	x
O=C(NN=C1CCCCCC1)c1cccs1	x	-11.9%	1.3%	-3.3%	-4.1%
Cc1nnc(NN)n(N)c1=O	u	-27.4%	-4.3%	4.0%	10µM*
CCc1ccc(-n2c(C)cc(/C=N/NC(=O)c3ccncc3)c2C)cc1	7.94µM*	7.08µM*	-0.9%	20µM*	-22.5%
O=P(O)(O)C(O)(Cn1ccnc1)P(=O)(O)O	-1.2%	4.7%	x	-1.4%	10.8%
FC(F)Oc1ccc(NC(=S)NCc2ccccc2)cc1Cl	u	14.1µM*	-7.5%	u	-6.2%
COc1cccc(CNC(=O)[C@@H]2CCCN2C(=O)[C@H]2CCCCN2S(=O)(=O)c2ccc(OC)c(C)c2)c1	x	x	2.2%	x	x
C(=N\Nc1nc(Nc2ccccc2)nc(N2CCOCC2)n1)/c1c[nH]c2ccccc12	6.6%	-29.5%	3.0%	-8.4%	6.9%
COc1ccc(-c2cc(C)nc(SCc3cccc(C(=O)O)c3)n2)cc1	-4.9%	8.8%	-8.5%	-12.4%	1.4%
CC1C2CC(C/C2=N/NC(=O)c2cccs2)C1(C)C (stereo unspecified)	u	u	-19.6%	2µM*	6.5%
CCOC(=O)c1c(C)[nH]c(C)c1C(=O)CSc1nnc(-c2ccco2)n1Cc1ccccc1	15.8µM*	25.3%	-2.2%	7.8%	14.2%
COc1cc(C(c2c(C)[nH][nH]c2=O)c2c(C)[nH][nH]c2=O)cc([N+](=O)[O-])c1O	1.2%	u	26.7µM*	-13.5%	-14.4%
CO[C@@H]1/C=C\CC(=O)N[C@@H](C)C(=O)OC[C@@H](OC)[C@H](C)CCCC(=O)OC[C@H]1C	-2.0%[13.5 µM]	16.1%[10 µM]	x	-11.4%[10 µM]	16.0%
O=C(Nc1cccc2ccccc12)c1ccc([N+](=O)[O-])s1	-4.3%	-30.0%	-8.2%	u	15.2%
CCc1ccc(CN(C)C(=O)c2cc(COc3c(F)cccc3F)on2)cc1	3.7%	30.0%	18.9µM*	-21.7%	-4.6%
Cc1ccc(Cc2nc3ccccc3[nH]2)cc1	x	0.9%	0.0%	-2.1%	1.8%
SMILES	ALDH1A1 block	RORg inh	PLK1 PBD inh	VP16 counter	Sfp inh
Cc1ccc(S(=O)(=O)N(C)C)cc1NC(=O)CCc1ccccc1	4.47µM*	-4.0%	4.2%	-1.2%	4.2%
Cc1ccc(S(=O)(=O)N2C[C@H]3N(C(=O)OC(C)C)N(C(=O)OC(C)C)C[C@H](OC(=O)Nc4c(C)noc4C)[C@@]3(O)C2)cc1	x	x	-23.0%	x	x
O=C(CN1C(=O)c2ccccc2S1(=O)=O)c1ccc(O)c(O)c1	x	-13.0%	-3.7%	-8.7%	u
Cc1ccc(F)c(NC=C2C(=O)OC(C)(C)OC2=O)c1	10µM*	17.6%	-2.8%	-5.7%	5.0%
COc1ccc(-c2coc3c(C(=O)Nc4cccnc4)cccc23)c(C)c1	x	x	2.0%	x	x
Cc1[nH][nH]c(=O)c1C(c1c(C)[nH][nH]c1=O)c1cn(Cc2ccc(Cl)c(Cl)c2)c2ccccc12	3.55µM*	-28.6%	u	u	-12.9%
Cc1ccc(S(=O)(=O)n2nc(OC(=O)c3c(-c4ccccc4Cl)noc3C)cc2N)cc1	u	29.1%	2.67µM*	0.4%	16.3%
CCOC(=O)N1CCC(N2C(=O)c3ccccc3C2Nc2ccccc2)CC1 (stereo unspecified)	u	6.0%	-7.7%	-4.0%	3.7%
CCCCC(=O)NC(=S)Nc1ccc(S(=O)(=O)N2CCCC2)cc1	u	12.6µM*	-8.1%	-19.7%	-4.2%
S=C1NC(c2ccccc2)=NCN1c1ccccc1	0.6%	10µM*	1.5%	0.8%	6.0%
O=C(Nc1ccccc1Br)c1c(F)cccc1Cl	-4.2%	16.3%	-4.5%	-0.9%	12.3%
O=[N+]([O-])CC(=Nc1ccc(Cl)cc1)N/N=C\c1oc(O)c2ccccc12	u	-20.5%	16.8µM*	2.1%	-12.7%
COc1ccccc1-c1nc(S(=O)(=O)c2ccc(Cl)cc2)c(N(C)C)o1	23.8µM*	19.2%	u	6.8%	u
COCCNC(=S)N(C)[C@H]1C[C@H]2c3cc(-c4ccccc4)ccc3CCN2C(=O)[C@H]1[C@H](C)O	x	x	-15.8%	x	x
Cc1cc(-c2n[nH]c(=S)o2)c(C)n1-c1ccccc1	3.55µM*	12.6µM*	-15.5%	u	6.3%
CC1(C)OC(=O)C(=NNc2ccc(Cl)cc2)C(=O)O1	3.16µM*	13.8%	-2.1%	-15.7%	1.0%
Cc1ccc(/C=N/NC(=O)c2c(-c3ccccc3)noc2C)c(O)c1	x	3.16µM*	x	3.16µM*	24.7%
S=C(Nc1ccc2nc(-c3ccccn3)c(-c3ccccn3)nc2c1)N1CCCCCC1	u	u	u	7.7%	39.8µM*
CC(=O)n1c2ccccc2c2ccccc21	15.6%	25.5%	-3.5%	-0.8%	12.0%
CCOc1cc(C(c2c(C)[nH][nH]c2=O)c2c(C)[nH][nH]c2=O)cc(Br)c1OC	x	22.5%	u	4.9%	11.3%
Cc1ccc(C(=O)Cn2c3c(sc2=N)CCCC3)cc1	u	0.794µM*	x	u	8.7%
O=C1NC2(CCCCC2)N=C1c1ccc(Br)cc1	-8.7%	12.6µM*	-9.6%	u	9.8%
COc1ccc2nc(C)cc(SCC(=O)N/N=C/c3cccc4ccccc34)c2c1	-8.1%	11.2µM*	-6.8%	-25.5%	u
NS(=O)(=O)c1ccc(NC(=S)N2CCc3ccccc32)cc1	x	8.4%	-4.3%	4.8%	-13.3%
O=C(N/N=C/c1ccc(-c2cccc(C(F)(F)F)c2)o1)c1ccccc1Br	-10.4%	11.2µM*	37.1%	-90.9%	15.8%
COc1cc2c(=O)n(Cc3ccccc3)c(=O)n(CC(=O)NCc3ccco3)c2cc1OC	1.41µM*	-0.6%	-1.6%	5.6%	-15.8%
O=c1c2c(-c3ccco3)csc2nc(SCc2cn3cccnc3n2)n1-c1ccccc1	u	0.0%[10 µM]	23.8µM*	7.2%	17.8µM*
Cc1ccc(S(=O)(=O)N(CC(=O)NCc2ccccn2)c2ccc(Cl)cc2)cc1	x	33.8%	-1.4%	-2.4%	12.9%

Source: PubChem (National Center for Advancing Translational Sciences (NCATS))
